NPSR antag = antagonists of human neuropeptide S receptor cAMP signaling; Q6W5P4; CHO-NPSR cells, cAMP TR-FRET, antagonist mode; Potency, µM (series often up to 38.3 µM), usual class: inhibitors; 220,000 compounds, 1% hits; AID 1461; further: nearly all actives have a fitted effect of over 50% in size
Target sequence (Q6W5P4 whole entry, looked up): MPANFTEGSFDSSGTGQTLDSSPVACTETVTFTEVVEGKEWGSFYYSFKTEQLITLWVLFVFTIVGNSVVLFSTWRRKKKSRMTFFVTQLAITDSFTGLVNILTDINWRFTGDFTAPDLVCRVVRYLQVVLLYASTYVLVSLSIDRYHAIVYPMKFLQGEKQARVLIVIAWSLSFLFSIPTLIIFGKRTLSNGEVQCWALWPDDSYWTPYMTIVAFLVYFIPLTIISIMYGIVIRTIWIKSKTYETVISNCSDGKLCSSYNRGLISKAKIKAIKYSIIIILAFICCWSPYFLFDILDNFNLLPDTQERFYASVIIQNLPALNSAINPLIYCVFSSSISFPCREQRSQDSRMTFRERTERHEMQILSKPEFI
IMPase Li cell = cell-permeable IMPase inhibitors with lithium potentiation | 210,000 compounds, 0.35% hits | Potency, µM (highest dose often 59.4 µM), most hits filed as inhibitors | CHO-M1 cells, IP1 TR-FRET (IP-One), carbachol + lithium;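 further: IP1 builds up when IMPase is blocked and the TR-FRET signal falls; nearly all actives have a fitted effect of over 50% in size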
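CHO-M1, 2000 cells/well, 16–30 h culture; cpd + low Li+, 30 min 37C; lysis with d2-IP1/Eu-anti-IP1 Ab, 10 min RT; TR-FRET 665/620 ratio and 620 channel; AC50 via Hill.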
HTT cytoprotect = cytoprotection in Huntington HTT-Q103 PC12 cell model; PC12 HTT-Q103 induced, cytoprotection, ATP luminescence, 40 h; Potency, µM (series often up to 56.4 µM), actives largely listed as activators; 230,000 compounds, 0.14% hits; further: nearly all actives have a fitted effect of over 45% in size
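Huntington model: PC12 line, ecdysone-inducible HTTQ103 exon1–GFP, tebufenozide 100 nM. Test articles in a dose series. Endpoint luminescence from cellular ATP.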
HttQ103 aggreg = reduces HttQ103-GFP aggregates in PC12 cells | 220,000 compounds, 1.1% hits | PC12 HttQ103-GFP aggregates, Acumen cytometry, 40 h | Potency, µM (titrated, usually from 46.1 µM), actives largely listed as inhibitors; further: nearly all actives have a fitted effect of over 60% in size
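Inducible Q103 Huntingtin exon 1–GFP PC12 line, 1500 cells/well in phenol red free DMEM with 5% equine and 5% calf serum. Tebufenozide 100 nM induced expression; compounds titrated; aggregates quantified by cytometry.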
LMNA splice mod = modulators of lamin A splicing; HeLa LMNA splicing GFP/RFP minigene ratio, 48 h; Potency, µM (top dose mostly 46.1 µM), actives largely listed as inhibitors; 200,000 compounds, 0.01% hits; AID 1487; active means well fitted inhibition curve with a large enough effect in the signal ratio, with a control signal flat, not every such curve was filed as active; inconclusive means small, poorly fitted or top-dose-only effect, or effect the other way, or a change in a side signal; the % refers to the signal ratio
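Read-out is the ratio of GFP to DsRed2 object intensity, acquired by 488 nm laser-scanning cytometry on HeLa lamin A-EGFP minigene reporter cells. Compound incubation 48 hrs at 37 °C in Opti-MEM with 2% FBS; DMSO 0.5% final.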
IMPase cell inh = IMPase inhibition in cells | P97697 | inhibition (IP1 accumulation), % at 46.1 µM | CHO-M1 cells, IP1 accumulation, HTRF TR-FRET ratio | 120,000 tested, under 10 active; active means well fitted curve in the direction sought with a large enough effect in the signal ratio, not every such curve was filed as active; inconclusive means small, poorly fitted or top-dose-only effect, or a change in a side signal; inactive means no such curve, though single readings can be large or run the other way; the % refers to the signal ratio;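 further: cells stimulated with carbachol in lithium chloride buffer; higher means more IMPase inhibition seen as more IP1 and lower FRET ratio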
Target sequence (P97697 whole entry, looked up): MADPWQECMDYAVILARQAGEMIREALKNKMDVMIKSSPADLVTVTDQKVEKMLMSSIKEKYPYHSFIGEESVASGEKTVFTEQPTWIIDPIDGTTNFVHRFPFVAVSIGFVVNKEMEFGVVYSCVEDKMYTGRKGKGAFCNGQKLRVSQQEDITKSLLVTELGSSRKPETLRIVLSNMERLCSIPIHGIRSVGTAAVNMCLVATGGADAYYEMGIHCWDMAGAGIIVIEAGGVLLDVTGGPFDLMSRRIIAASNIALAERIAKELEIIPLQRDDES
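The IP-One HTRF competitive assay in carbachol-stimulated CHO-M1 cells quantifies cellular IP1. Compounds spanned up to 46 uM final, and activity is expressed as AC50 from concentration-response fits of the ratio and donor data.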
Numbers stand for hits; [ ] = another dose, or the depositor's remark. The list is not random: actives were taken first. Their share in the collection is about 1.6%. Unless noted, the call rests on the fitted dose curve; in most records, active means well fitted curve in the direction sought with a large enough effect; inconclusive means small, poorly fitted or top-dose-only effect, or another doubt; inactive means no such curve, though single readings can be large; an effect the other way counts as inactive or inconclusive.

What do the screens show for `Cc1cc(C)n(C(=O)/C(C#N)=N\Nc2ccccc2[N+](=O)[O-])n1`?
NPSR antag: inactive; IMPase Li cell: inactive; HTT cytoprotect: inactive; HttQ103 aggreg: inactive; LMNA splice mod: inactive

What do the screens show for `C/C(=N/NC(=O)c1ccncc1)c1cc2ccc(O)cc2oc1=O`?
NPSR antag: inactive; IMPase Li cell: inactive; HTT cytoprotect: inactive[10 µM]; HttQ103 aggreg: 12.6µM; LMNA splice mod: inactive

What do the screens show for `c1ccc(-n2cnc3ccccc32)cc1`?
NPSR antag: inactive; IMPase Li cell: inactive; HTT cytoprotect: inactive; HttQ103 aggreg: inconclusive; LMNA splice mod: inactive

How did COc1ccccc1-n1c(=O)oc2ccc(Cl)cc2c1=O do in these assays?
NPSR antag: inactive; IMPase Li cell: inactive; HTT cytoprotect: inactive[0.074 µM]; HttQ103 aggreg: 7.1µM; LMNA splice mod: inconclusive; IMPase cell inh: inconclusive

How did COc1ccc(OCC(=O)Nc2cc(-c3nn4c(C)nnc4s3)ccc2C)cc1 do in these assays?
NPSR antag: inactive; IMPase Li cell: inactive; HTT cytoprotect: inactive; HttQ103 aggreg: inactive; LMNA splice mod: inactive; IMPase cell inh: inactive

How did Cc1cc(C)c2nc(SC(C)C#N)cc(C)c2c1 (stereo not given) do in these assays?
NPSR antag: inactive; IMPase Li cell: inactive; HTT cytoprotect: 0.631µM; HttQ103 aggreg: inactive; LMNA splice mod: inactive; IMPase cell inh: inactive

Results for Cc1cc(/C=N/n2cnnc2)c(C)n1-c1ccc(Cl)cc1 ?
NPSR antag: inactive; IMPase Li cell: inactive; HTT cytoprotect: inactive[0.074 µM]; HttQ103 aggreg: inactive; LMNA splice mod: inconclusive

How did Clc1nc(NCCc2ccccc2)c2ncn(-c3ccccc3)c2n1 do in these assays?
HTT cytoprotect: inactive[10 µM]

How did N[C@@H](Cc1nn[nH]n1)C(=O)O do in these assays?
IMPase Li cell: inactive; HTT cytoprotect: inactive[10 µM]

What do the screens show for `CCOC(=O)c1sc2nc3c(SCCC#N)cc(C(=O)c4cc(F)ccc4O)cn3c(=O)c2c1C`?
NPSR antag: inactive; IMPase Li cell: inactive; HTT cytoprotect: inactive[10 µM]; HttQ103 aggreg: inactive; LMNA splice mod: inactive

Results for O=C(C1CCCN(S(=O)(=O)c2cccc3nonc23)C1)N1CCC(Cc2ccccc2)CC1 (stereo not given) ?
NPSR antag: inconclusive; IMPase Li cell: inactive; HTT cytoprotect: inactive; HttQ103 aggreg: 35.5µM; LMNA splice mod: inconclusive; IMPase cell inh: inactive

Results for COc1cccc(/C=N/Nc2ncnc3scc(-c4ccccc4)c23)c1O ?
NPSR antag: inactive; IMPase Li cell: inactive; HttQ103 aggreg: 8.91µM; LMNA splice mod: inconclusive

What do the screens show for `O=C1c2ccccc2C(=O)N1C[C@]1(C(=O)O)NCCS1(=O)=O`?
IMPase Li cell: inactive; HTT cytoprotect: inactive[10 µM]

What do the screens show for `CCn1c(=S)ccc2ccc(OC)cc21`?
NPSR antag: inconclusive; IMPase Li cell: inconclusive; HTT cytoprotect: inactive; HttQ103 aggreg: inactive; LMNA splice mod: inactive; IMPase cell inh: inconclusive

How did CCOC(=O)c1sc2nc3c(SCCC(=O)O)cc(C(=O)c4cc(OC)ccc4O)cn3c(=O)c2c1C do in these assays?
NPSR antag: 10µM; IMPase Li cell: inactive; HttQ103 aggreg: inactive; LMNA splice mod: inconclusive

How did Cc1cccc(N=c2oc3cc(O)ccc3cc2C(N)=O)c1 do in these assays?
NPSR antag: inactive; IMPase Li cell: inactive; HTT cytoprotect: inactive; HttQ103 aggreg: 8.91µM; LMNA splice mod: inconclusive; IMPase cell inh: inactive

What do the screens show for `Cc1ccc(C(=O)Nc2ccc(S(=O)(=O)N3CCOCC3)cc2)cc1`?
NPSR antag: inactive; IMPase Li cell: inactive

How did COC(=O)CSc1nc(-c2cccs2)ccc1C#N do in these assays?
NPSR antag: inactive; IMPase Li cell: 25µM; HTT cytoprotect: inactive; HttQ103 aggreg: inactive; LMNA splice mod: inactive; IMPase cell inh: inconclusive

What do the screens show for `Cc1cc(N2C(=O)C(O)=C(C(=O)c3cccs3)C2c2cccc(O)c2)no1` (stereo not given)?
NPSR antag: inactive; IMPase Li cell: inactive; HTT cytoprotect: inactive; HttQ103 aggreg: inactive; LMNA splice mod: inactive; IMPase cell inh: inactive

What do the screens show for `CCC(C(=O)C(C)C(O)C(C)CCc1ccc(C)c(O)c1C(=O)O)C1OC(CC)(C2CC[C@@](O)(CC)C(C)O2)CC1C` (stereo not given in full)?
IMPase Li cell: inactive; HTT cytoprotect: inactive; HttQ103 aggreg: inactive; LMNA splice mod: inconclusive

What do the screens show for `Cn1c(/C=N/Nc2nc3ccccc3[nH]2)nc2ccccc21`?
NPSR antag: inactive; IMPase Li cell: inactive; HTT cytoprotect: inactive; HttQ103 aggreg: inconclusive

Results for COC(=O)Sc1nnc(-c2ccc(Br)cc2)o1 ?
NPSR antag: inactive; IMPase Li cell: 10µM; HTT cytoprotect: inactive; HttQ103 aggreg: inactive; LMNA splice mod: inactive; IMPase cell inh: inconclusive

How did O=C1c2ccccc2C(=O)C12OC2c1ccc(Cl)cc1Cl (stereo not given) do in these assays?
NPSR antag: inconclusive; IMPase Li cell: inactive; HTT cytoprotect: inactive[10 µM]; HttQ103 aggreg: 25.1µM; LMNA splice mod: inactive

How did Cc1cccc(CSC(Nc2ccc(F)cc2)=C(C#N)C#N)c1 do in these assays?
NPSR antag: inactive; IMPase Li cell: inactive; HTT cytoprotect: inactive[10 µM]; HttQ103 aggreg: 4.5µM; LMNA splice mod: inconclusive

How did COc1ccc(N)c2c1C(=O)c1ccccc1C2=O do in these assays?
NPSR antag: 12.6µM; IMPase Li cell: inactive; HTT cytoprotect: inactive[10 µM]; HttQ103 aggreg: inactive; LMNA splice mod: inactive

Results for C=CCSC(=C(C#N)C#N)c1cc2c([nH]1)CCCC2 ?
NPSR antag: 12.6µM; IMPase Li cell: inactive; HTT cytoprotect: 11.2µM; HttQ103 aggreg: inconclusive; LMNA splice mod: inconclusive; IMPase cell inh: inactive

Results for COc1ccc(C(NC(C)=O)c2ccc3cccnc3c2O)c(OC)c1 (stereo not given) ?
NPSR antag: inactive; IMPase Li cell: inactive; HTT cytoprotect: inactive; HttQ103 aggreg: 4µM; LMNA splice mod: inconclusive; IMPase cell inh: inactive

How did O=C(Nc1cccc(F)c1)c1ccc(-c2ccccc2Cl)o1 do in these assays?
NPSR antag: inactive; IMPase Li cell: inactive; HttQ103 aggreg: inactive; LMNA splice mod: inconclusive

What do the screens show for `CN1c2c(nc(N)[nH]c2=O)NCC1CNc1ccc(C(=O)NC(CCC(=O)O)C(=O)O)cc1` (stereo not given)?
HTT cytoprotect: inconclusive; HttQ103 aggreg: inactive

How did O=C1c2ccsc2SCCN1Cc1c(Cl)cccc1Cl do in these assays?
NPSR antag: inconclusive; IMPase Li cell: inactive; HTT cytoprotect: inactive[10 µM]; HttQ103 aggreg: 22.4µM; LMNA splice mod: inactive; IMPase cell inh: inactive

What do the screens show for `CCc1cccc2c3c([nH]c12)[C@](CC)(CC(=O)O)OCC3`?
HTT cytoprotect: inactive[1.9 µM]

How did CC1CCN(S(=O)(=O)c2cccc(C(=O)O)c2)CC1 do in these assays?
NPSR antag: inactive; IMPase Li cell: inactive; HTT cytoprotect: inactive; HttQ103 aggreg: inactive; LMNA splice mod: inactive; IMPase cell inh: inactive

Results for COC(=O)NC1C=CCCC1C(C)=O (stereo not given) ?
IMPase Li cell: inactive; HTT cytoprotect: inactive
